Source: PubChem BioAssay AID707 (Columbia University Molecular Screening Center, 2007)
In all, about 91,000 compounds went through this assay and about 310 (0.34%) were called active. Shown is part of a subset that was picked to be rich in actives. Values without a mark were called inactive. Cut-off read from the data, not from the text of the source: active = inhibition above about 80%; inactive = the rest.

Target: Bifunctional epoxide hydrolase 2 (Homo sapiens) (UniProt P34913)
Test: soluble epoxide hydrolase inhibitors, primary screen, biochemical, human sEH (AID 707)
Conditions: recombinant human sEH enzymatic activity assay; at 2 µM; active compounds read high

Bifunctional epoxide hydrolase 2 (Homo sapiens), sequence (P34913 whole entry, looked up): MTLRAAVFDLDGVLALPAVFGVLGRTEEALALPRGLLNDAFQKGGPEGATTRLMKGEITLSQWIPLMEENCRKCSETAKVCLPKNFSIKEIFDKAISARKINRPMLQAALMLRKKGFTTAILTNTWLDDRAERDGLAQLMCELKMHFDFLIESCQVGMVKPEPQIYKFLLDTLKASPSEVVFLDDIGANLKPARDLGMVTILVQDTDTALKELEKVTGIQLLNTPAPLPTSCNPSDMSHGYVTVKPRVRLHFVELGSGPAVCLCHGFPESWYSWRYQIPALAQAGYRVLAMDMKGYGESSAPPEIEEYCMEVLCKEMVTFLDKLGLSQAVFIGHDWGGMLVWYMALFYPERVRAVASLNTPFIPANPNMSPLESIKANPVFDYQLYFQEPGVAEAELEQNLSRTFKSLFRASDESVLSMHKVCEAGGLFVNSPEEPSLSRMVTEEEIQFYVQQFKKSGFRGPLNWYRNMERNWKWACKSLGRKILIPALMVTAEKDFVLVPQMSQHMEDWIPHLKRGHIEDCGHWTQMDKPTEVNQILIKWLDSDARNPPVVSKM

Q: How did the inhibition turn out when CCOC(=O)Nc1ccc(S(=O)(=O)N(C)C(C)C)cc1 was run?
A: 1.6%

Q: O=C(COc1ccc(Cl)cc1)NCCC1=CCCCC1 was tested. Which inhibition did it give?
A: 14.4%

Q: Which inhibition does the source give for CCOc1ccc(NC(=O)Nc2ccc(N(C)C(C)=O)cc2)cc1 here?
A: 82.3% (active)

Q: With O=C(CCc1ccc(S(=O)(=O)N2CCOCC2)cc1)Nc1ccc2ccccc2c1 as the compound, how does the inhibition read?
A: 21.6%

Q: How did the inhibition turn out when Cc1[nH]n(-c2ccccc2)c(=O)c1CCOC(=O)c1ccc(C(F)(F)F)cc1 was run?
A: 7.1%

Q: How did the inhibition turn out when CC(=O)c1cn(CCCCCCCCCCn2cc(C(C)=O)c(=O)[nH]c2=O)c(=O)[nH]c1=O was run?
A: -2%

Q: O=C(ON=C1CCN(S(=O)(=O)c2ccccc2)CC1)c1ccc(Cl)cc1 was tested. Which inhibition did it give?
A: 2.3%

Q: O=C(/C=C/c1ccc(Cl)cc1Cl)NCc1ccco1 was tested. Which inhibition did it give?
A: 19.3%

Q: COCCCn1c(SCc2cccc(OC)c2)nc2cc(OC)c(OC)cc2c1=N was tested. Which inhibition did it give?
A: 7.8%

Q: Which inhibition does the source give for Cc1ccccc1C(=O)N1CCC(C(=O)Nc2ccc(S(=O)(=O)N(C)C(C)C)cc2)CC1 here?
A: 83.8% (active)

Q: With Cc1ccsc1C(C(=O)NC1CCCCC1)N(C(=O)Cc1cccs1)C1CC1 (stereo not drawn) as the compound, how does the inhibition read?
A: 5.3%

Q: For ONC(=Nc1ccc(Cl)cc1)c1ccccc1Cl, which inhibition is on record?
A: -9.2%

Q: How did the inhibition turn out when NC(=O)N1CCCC1C(=O)Nc1ccc(Cl)c(Cl)c1 (stereo not drawn) was run?
A: 6.3%

Q: With Cc1onc(-c2c(Cl)cccc2Cl)c1C(=O)c1c[nH]c(C(=O)NC2CC2)c1 as the compound, how does the inhibition read?
A: 2%

Q: COc1ccc(CCNC(=S)NC(=O)/C=C/c2ccc(C)cc2)cc1OC was tested. Which inhibition did it give?
A: -0.9%

Q: How did the inhibition turn out when O=C(Cc1cccc2ccccc12)Nc1ccc2oc(-c3ccccc3)nc2c1 was run?
A: 50%

Q: For Cc1ccccc1CSCCNC(=O)c1ccc(Cl)c(S(=O)(=O)N2CCOCC2)c1, which inhibition is on record?
A: 83.4% (active)

Q: How did the inhibition turn out when NC(=O)C1(N2CCCCC2)CCN(C(=S)Nc2ccc(Cl)cc2)CC1 was run?
A: 0.6%

Q: With O=C(/C=C/c1ccccc1)N/C(=C/c1ccccc1)C(=O)Nc1ccccc1O as the compound, how does the inhibition read?
A: 2.8%

Q: Which inhibition does the source give for N/C(=N\OC(=O)c1cc(-c2ccccc2)nc2ccccc12)c1ccncc1 here?
A: -2%

Q: With CC(C)c1ccc(/C=C/C(=O)NNC(=O)c2cccnc2)cc1 as the compound, how does the inhibition read?
A: -2.9%

Q: Which inhibition does the source give for Cc1ccc(/C=N/NC(=O)C(NC(=O)c2ccccc2)c2n[nH]c(=O)c3ccccc23)cc1 (stereo not drawn) here?
A: -0.8%

Q: Which inhibition does the source give for O=C(NNC(=O)c1cccnc1)Nc1ccccc1 here?
A: -21.5%

Q: How did the inhibition turn out when O=C(Cc1ccc2c(c1)CCCC2)Nc1ccccc1Cl was run?
A: 7.7%

Q: Which inhibition does the source give for COc1ccc(C(=O)NCCc2ccc(S(N)(=O)=O)cc2)cc1OC here?
A: 6.9%

Q: Which inhibition does the source give for Cc1c(NC(=O)CCCOc2ccccc2)cccc1[N+](=O)[O-] here?
A: 11.7%

Q: How did the inhibition turn out when O=C(/C=C\NCC(=O)c1ccccc1)c1ccccc1 was run?
A: 2.3%

Q: Cc1ccc(NC(=S)N/N=C2/CCCc3c(C)cc(C)cc32)cc1 was tested. Which inhibition did it give?
A: -9.1%

Q: Which inhibition does the source give for Cc1nn(-c2ccccn2)c2c1C(c1ccncc1)C1=C(CC(C)(C)CC1=O)N2 (stereo not drawn) here?
A: -0.7%

Q: Which inhibition does the source give for CCCCNC(=O)c1onc(CSc2cccc(OC)c2)c1C(=O)O here?
A: -10.5%

Q: Which inhibition does the source give for O=C(NCCSCc1ccccc1)c1ccc(Cl)c(S(=O)(=O)N2CCOCC2)c1 here?
A: 78.5%

Q: How did the inhibition turn out when CCOc1ccc(C(=O)NC2CCN(S(=O)(=O)CC)CC2)cc1 was run?
A: -0.5%

Q: O=C(Cn1cncn1)N/N=C/c1c2ccccc2cc2ccccc12 was tested. Which inhibition did it give?
A: 2%

Q: How did the inhibition turn out when O=C(CN1CCN(S(=O)(=O)c2ccc(Cl)s2)CC1)NCc1ccc(Cl)cc1 was run?
A: -1.1%

Q: Which inhibition does the source give for CC(Cc1cccs1)NC(=O)NC1CCCCC1 (stereo not drawn) here?
A: 92.6% (active)

Q: How did the inhibition turn out when CON(C)S(=O)(=O)c1ccc2c(c1)NC(=O)C1CCCN21 (stereo not drawn) was run?
A: -14.7%

Q: For O=C(Nc1ccc(-n2ccnc2P(=O)(O)c2ccccc2)cc1)c1ccccc1Br, which inhibition is on record?
A: -9.1%

Q: Which inhibition does the source give for CCOC(=O)N1CCN(c2c(NCCCN3CCCC(C)C3)c(=O)c2=O)CC1 (stereo not drawn) here?
A: -4.6%

Q: With C=CCn1c(-c2ccc(Cl)cc2)ccc(C#N)c1=O as the compound, how does the inhibition read?
A: -0.8%

Q: With COCc1cc(C)nc2sc3c(=O)n(-c4cccc5ccccc45)nnc3c12 as the compound, how does the inhibition read?
A: 3.4%

Q: For Cc1nnsc1S(=O)(=O)Cc1ccccc1Cl, which inhibition is on record?
A: 4.8%

Q: How did the inhibition turn out when COc1ccc(C(=S)Nc2ccccc2)cc1 was run?
A: 4.8%

Q: For CC(C)N(c1ccccc1)c1ncnc(NCCC(=O)O)c1[N+](=O)[O-], which inhibition is on record?
A: -1.2%

Q: How did the inhibition turn out when COc1cccc(NC(=O)C2c3cc(OC)c(OC)cc3C(=O)N(C)C2c2cccnc2)c1 (stereo not drawn) was run?
A: -8.1%

Q: With Cc1cccc(-n2cnc(C(=O)Nc3cccnc3)c2)n1 as the compound, how does the inhibition read?
A: -6.9%

Q: With COc1cc(OC)c(/C=N/NC(=O)c2ccc([N+](=O)[O-])cc2)cc1Br as the compound, how does the inhibition read?
A: 35.2%

Q: With COc1ccc(OCC(=O)NN2Cc3ccccc3C2=N)cc1 as the compound, how does the inhibition read?
A: 4.7%

Q: Which inhibition does the source give for CS(=O)(=O)N1CCN(c2ccc(C(=O)NC3C4CC5CC(C4)CC3C5)cc2[N+](=O)[O-])CC1 (stereo not drawn) here?
A: -10.1%

Q: CCn1c2ccccc2c2cc(NC(=O)C/C(C)=N/NC(=O)c3ccccc3N)ccc21 was tested. Which inhibition did it give?
A: 4.8%

Q: O=C(O)c1ccccc1NC(=S)NC(NC(=O)c1ccccc1[N+](=O)[O-])C(Cl)(Cl)Cl (stereo not drawn) was tested. Which inhibition did it give?
A: 7.4%

Q: Which inhibition does the source give for CCOC(=O)C1=C(CN2CCc3ccccc32)NC(=O)NC1c1cc(C)ccc1C (stereo not drawn) here?
A: -4.9%

Q: How did the inhibition turn out when N#Cc1cc([N+](=O)[O-])ccc1Oc1cccc(/C=N/NC(=O)c2ccc(Cl)cc2)c1 was run?
A: 18.1%

Q: Which inhibition does the source give for CC(CC(=O)Nc1cc(C(F)(F)F)ccc1Cl)c1ccccc1 (stereo not drawn) here?
A: 49.5%

Q: CCOC(=O)/C(=C\c1ccc([N+](=O)[O-])cc1)C(=O)c1cc(C(C)=O)c(Nc2ccccc2)s1 was tested. Which inhibition did it give?
A: 10.3%

Q: How did the inhibition turn out when Cc1[nH]nc(-c2ccc(OCc3cnn(-c4ccccc4)c3)cc2O)c1Oc1ccc(Cl)cc1 was run?
A: 11.4%

Q: How did the inhibition turn out when Cc1cc([N+](=O)[O-])c(NC2CCCCC2)c([N+](=O)[O-])c1 was run?
A: -4.6%

Q: For CCc1ccc(/C=N/NC(=O)c2ccc(OC3CCCC3)cc2)s1, which inhibition is on record?
A: 95.6% (active)

Q: How did the inhibition turn out when COc1cnc(SCc2ccc(Cl)c(Cl)c2)nc1Cl was run?
A: -5.2%

Q: With CCCCNCc1ccc(SC)cc1 as the compound, how does the inhibition read?
A: 10.8%

Q: Which inhibition does the source give for CS(=O)(=O)N(CC(=O)Nc1ccc(F)cc1F)c1cccc([N+](=O)[O-])c1 here?
A: 1.3%

Q: How did the inhibition turn out when Nc1nc(Br)c2ccccc2c1-c1ccc(F)cc1 was run?
A: 4.8%

Q: CNC(=S)NNC(=O)c1sccc1OCc1ccccc1 was tested. Which inhibition did it give?
A: -3.9%

Q: How did the inhibition turn out when O=C(CSCc1ccc([N+](=O)[O-])cc1)Nc1cccc(C(=O)Nc2ccccc2C(=O)O)c1 was run?
A: -3.9%

Q: For Cc1cc(Nc2ccccc2)nc(N)n1, which inhibition is on record?
A: 3%

Q: For Cc1nc(Cl)c2oc3ccccc3c2n1, which inhibition is on record?
A: 0.8%

Q: Which inhibition does the source give for Cc1cccc(-n2ncc(C#N)c2-n2cccc2)c1 here?
A: 0.9%

Q: With CCOc1ccc(Nc2nc(Cc3nnc(SCC(=O)NC4CCCC4)n3C)cs2)cc1 as the compound, how does the inhibition read?
A: 10.9%

Q: How did the inhibition turn out when COC(=O)c1ccc(C(=O)Nc2cc(Cl)ccc2Cl)cc1NC(=O)c1ccccc1C was run?
A: -1.7%

Q: CC1=NN(C(=O)Cc2ccc(C)cc2)C(O)(c2cccnc2)C1 (stereo not drawn) was tested. Which inhibition did it give?
A: 3.6%

Q: CN(C)c1ccc(NC(=S)N(CCc2ccccc2)C2CC(=O)N(c3c(Cl)cccc3Cl)C2=O)cc1 (stereo not drawn) was tested. Which inhibition did it give?
A: 7.8%

Q: How did the inhibition turn out when O=Cc1c(N2CCN(c3cccc(Cl)c3)CC2)nc2ccccn2c1=O was run?
A: 1.4%

Q: How did the inhibition turn out when CCN(CC)CCNc1ccc(Cl)cc1[N+](=O)[O-] was run?
A: 6.5%

Q: For O=C1CSC(c2ccccc2)N1c1nc(-c2ccc(Cl)cc2Cl)cs1 (stereo not drawn), which inhibition is on record?
A: 10.5%

Q: How did the inhibition turn out when O=C(CN1C(=O)NC2(CCCC2)C1=O)Nc1ccc(F)c(F)c1F was run?
A: -1.5%

Q: For O=C(NCCCN1CCCCC1)c1ccc2c(c1)NC(=O)C(N1CCOCC1)S2 (stereo not drawn), which inhibition is on record?
A: 10%

Q: Which inhibition does the source give for COc1ccc(SCc2noc(C(=O)NCC3CCCO3)c2C(=O)O)cc1 (stereo not drawn) here?
A: 1.5%

Q: Cc1ccccc1CSCCNC(=O)c1ccc(N(C)S(=O)(=O)c2ccccc2)cc1 was tested. Which inhibition did it give?
A: 36.1%

Q: Clc1ccc(-c2cc(COc3ccccc3)no2)cc1Cl was tested. Which inhibition did it give?
A: -1.1%

Q: For c1ccc2c(C[n+]3csc4ccccc43)cccc2c1, which inhibition is on record?
A: -9%

Q: How did the inhibition turn out when COc1cc(C(=O)N2CCN(C/C=C/c3ccccc3)CC2)cc(OC)c1C was run?
A: -12.7%

Q: With CCOC(=O)c1ccc(NC(=O)CSc2nnc(COc3ccccc3OC)n2C)cc1 as the compound, how does the inhibition read?
A: 9.6%

Q: For CCCCNC(=O)CSc1nnc(-c2ccco2)n1C, which inhibition is on record?
A: -1.7%

Q: For C=CCOc1c2ccc(C(=O)N(CC)c3ccc(OC)cc3)cc2nn1C, which inhibition is on record?
A: 10.6%

Q: CCc1c(C)nc2ncnn2c1N1CCC(C(=O)NCc2ccc3c(c2)OCO3)CC1 was tested. Which inhibition did it give?
A: 83.3% (active)

Q: With CC1CCN(C(NC(=O)c2ccco2)C(=O)c2ccccc2)CC1 (stereo not drawn) as the compound, how does the inhibition read?
A: -0.8%

Q: Which inhibition does the source give for CCOC(=O)COc1cc(OCC(=O)OCC)c2c(=O)cc(-c3ccccc3)oc2c1 here?
A: -14.8%

Q: CC(C)C(OC(=O)c1cccs1)C(=O)NC1CCCCC1 (stereo not drawn) was tested. Which inhibition did it give?
A: -8.3%

Q: COc1cc(C(=O)NC(=S)NCc2ccco2)cc(OC)c1OC was tested. Which inhibition did it give?
A: 12%

Q: Which inhibition does the source give for O=C(Nc1ccn(Cc2ccccc2F)n1)c1ccc(COc2ccc(Cl)cc2Cl)o1 here?
A: 1.6%

Q: For Cc1ccc(-c2nc3ccccc3[nH]2)cc1NC(=O)c1sc2ccccc2c1Cl, which inhibition is on record?
A: 10.9%

Q: With O=C(NC1CCCCC1)c1cc([N+](=O)[O-])ccc1N1CCOCC1 as the compound, how does the inhibition read?
A: 2.6%

Q: For O=C(c1cccc(F)c1)N1CCN(c2ccc([N+](=O)[O-])c(N3CCCCC3)c2)CC1, which inhibition is on record?
A: 6.5%

Q: How did the inhibition turn out when c1ccc2c(CSCc3nc4ccccc4[nH]3)cccc2c1 was run?
A: 10.5%

Q: For CO/N=C/c1ccc(N2CCN(C(=O)c3cccc(Cl)c3)CC2)c([N+](=O)[O-])c1, which inhibition is on record?
A: -9.1%

Q: Which inhibition does the source give for Cc1c(Br)c([N+](=O)[O-])nn1C(C)C(=O)Nc1nccs1 (stereo not drawn) here?
A: -4.7%

Q: How did the inhibition turn out when Cc1ccc2nc(Nc3ccccc3O)nc(-c3ccccc3)c2c1 was run?
A: 0.8%

Q: How did the inhibition turn out when COc1cccc(/C=N/NC(=O)C(=O)N2CCCC2)c1 was run?
A: -4.3%

Q: CC(C)CC(=O)N1CCC(O)(CS(=O)(=O)Cc2ccccc2)CC1 was tested. Which inhibition did it give?
A: 1.9%
